Consider 31 compounds from PubChem BioAssay AID602313 (National Center for Advancing Translational Sciences (NCATS), 2012).

Among all 390,000 compounds or so, about 760 (0.19%) were called active. Another 3% or so got no clear call; they are omitted. The sample holds actives, similar compounds and a random draw of the others, so the mix is not that of the screen. A number with no mark means an inactive call. Calls come from the whole dose curve; as a rule, active = well fitted inhibition curve with a large enough effect; inconclusive = small, poorly fitted or top-dose-only effect; inactive = flat fitted curve, though single readings scatter.
Potency is the fitted concentration of half-maximal effect.

The assay is described as follows: qHTS for Inhibitors of Vif-A3F Interactions: qHTS. For activity, negative = active: % of control where 0% means no effect. Note: nearly all actives have a fitted effect of over 65% in size. The following applies: HeLa A3F-eYFP + Vif (tagged APOBEC3F with the HIV-1 protein that degrades it), YFP fluorescence increase; series mostly up to 46.1 µM; activity, negative = active: at the top concentration. A digest of the protocol:
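HeLa cells stably expressing A3F-eYFP plus Vif, plated and incubated overnight at 37 deg C, then exposed to compounds overnight at 37 deg C. Blocked degradation read as raised yellow fluorescence (Ex 488/Em 500-530).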
As to `CSc1ccc(NC(=O)Cn2nnnc2-c2ccccc2F)cc1`, the “activity, negative = active” value is 0.093%.
On to `O=C(Nc1ccc(Br)cc1)c1cc2nc(-c3ccccc3)cc(-c3ccccc3)n2n1`, for which the “activity, negative = active” value is 4.65%.
Regarding `Cc1ccc2nc(COc3ccccc3NC(=O)Nc3ccc(F)c(Cl)c3)cc(=O)n2c1`, the “activity, negative = active” value was -8.67%.
Same read-out and setting: the value for `O=C(COc1ccccc1F)Nc1ccc(C(=O)OCc2cc(=O)n3nc(C4CC4)sc3n2)cc1` was -0.892%; that for `O=C(Nc1ccccc1F)C(c1ccccc1)N1Cc2ccccc2C1=O` (stereo unspecified) was -3.86%.
As for `O=C(CC1Nc2ccccc2NC1=O)Nc1ccccc1` (stereo unspecified), the Potency was 12.6 µM (active).
In the case of `CC(=O)c1cccc(NC(=O)C2CCCN2S(=O)(=O)c2cccc3nsnc23)c1` (stereo unspecified), the “activity, negative = active” value is 0.838%.
Turning to `Cc1cccc(-n2c(O)c(C=Nc3ccccc3N)c(=O)[nH]c2=O)c1`, the “activity, negative = active” value is 9.05%.
Same read-out and setting: the value for `COc1ccc(/C=C/c2nc(C#N)c(NCc3ccc(F)cc3)o2)cc1OC` was -0.36%; that for `O=c1cc(COc2cccc(C(F)(F)F)c2)nc2sc3c(n12)CCCC3` was -7.96%; that for `O=C(OCc1nc2ccccc2[nH]1)C1CCCCC1` was -2.45%.
In the case of `Cc1ccc2nc(/C(C#N)=C/c3ccccc3F)[nH]c2c1`, the “activity, negative = active” value was -13.6%.
Regarding `Cc1ccc(-n2nc(CO)c(C(=O)NCCc3ccccc3)n2)cc1`, the “activity, negative = active” value is -2.36%.
`COc1ccccc1NC(=O)CSc1oc(-c2ccco2)nc1S(=O)(=O)c1ccc(Br)cc1`: the “activity, negative = active” value is 2.73%.
Take `Cc1cc(C(=O)Nc2cccc(C(F)(F)F)c2)c2c(C)nn(-c3cccc(F)c3)c2n1`: the “activity, negative = active” value was -9.16%.
As for `CCCCn1c(N)c(N(CC(C)C)C(=O)c2ccc(Br)o2)c(=O)[nH]c1=O`, the “activity, negative = active” value is -12.4%.
`COc1ccc(NC(=O)Cn2cc(C(=O)c3ccncc3)c(=O)c3cc(C)ccc32)cc1Cl`: the “activity, negative = active” value was 0.229%.
For `Cc1[nH]c2ccccc2c1C(c1ccccc1)c1cccs1` (stereo unspecified), the “activity, negative = active” value was 1.42%.
As to `CCCCn1c(N)c(N(CCC(C)C)C(=O)c2ccc(COc3ccccc3)o2)c(=O)[nH]c1=O`, the “activity, negative = active” value was -2.02%.
Take `O=C(CCS(=O)(=O)c1ccccc1)N(Cc1cccnc1)c1nc2c(F)cccc2s1`: the “activity, negative = active” value is -3.73%.
For the compound `CCN(CCCNC(=O)c1cc2cc3cc(OC)ccc3nc2s1)c1ccccc1`, the “activity, negative = active” value was 0.248%.
On to `CCn1c(/C=C/c2ccc([N+](=O)[O-])o2)nc2ccccc2c1=O`, for which the Potency was 22.4 µM (active).
In the case of `Cn1c(C(=O)Nc2cccc(C(F)(F)F)c2)cc2c(=O)n3ccccc3nc21`, the “activity, negative = active” value was 1.82%.
Same read-out and setting: the value for `CCCCN(CC)C(=O)c1c[nH]c2ccc(S(=O)(=O)Nc3cccc(OC)c3)cc2c1=O` was -7.41%; that for `Cc1ccc(COC(=O)CN2C(=O)NC3(CCCC3)C2=O)cc1` was -16.5%.
Regarding `CCCn1c(NCc2ccccc2F)nc2ccccc21`, the “activity, negative = active” value is -0.341%.
Take `CC(C)c1ccc(NC(=O)c2cc(S(=O)(=O)N3CCc4ccccc4C3)ccc2F)cc1`: the “activity, negative = active” value is 0.749%.
`Cc1ccccc1CN1CCC(CNC(=O)c2cc3ccc4cccnc4c3[nH]2)CC1`: the “activity, negative = active” value is -0.638%.
Regarding `Oc1[nH]c2ccccc2c1N=Nc1c(F)c(F)c(F)c(F)c1F`, the Potency is 25.1 µM (active).
Regarding `Cc1ccc(OCCSc2nc3ccc(NC(=O)COc4ccc(C)cc4)cc3s2)cc1`, the “activity, negative = active” value was -0.244%.
Consider `Cc1cn(C)c(CC(=O)NCc2ccc(Cl)cc2)c1C(=O)O`, for which the “activity, negative = active” value was 2.04%.
